# Experimental data taken from PubChem BioAssay AID1159580 (chemical genetic matrix, 2015).
# Values joined by “and” are separate entries in the source; they are usually repeats but may differ in a detail not shown here. Equal values may be shown once. Out of some 5,500 compounds screened, about 2,000 (36%) were called active. Not shown: some 18% with an inconclusive outcome. The list shows a part of the results. Unmarked numbers belong to inactive results. Cut-off read from the data, not from the text of the source: active = normalized growth mostly below about 0.91 (no sharp cut-off); inconclusive = no clear call, values can overlap the other calls; inactive = mostly above about 0.92.
# Test: chemical genetic growth profiling, strain panel (AID 1159580);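 note: tested at 20 µM; growth read once vehicle control cultures reached saturation at 30 °C; 1 = growth at the plate median or of vehicle wells; lower values mean less growth of the strain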
# Conditions: S. cerevisiae deletion strains, growth OD
smiles,measurement,setting,value
O=[N+]([O-])O[C@H]1CO[C@H]2[C@@H]1OC[C@H]2O[N+](=O)[O-],normalized growth,"locus YAL013W, strain DEP1, stronger effect = lower value",1.01
same,normalized growth,"locus YAL021C, strain ccr4, stronger effect = lower value",0.993
same,normalized growth,"locus YAL026C, strain drs2, stronger effect = lower value",1.01
same,normalized growth,"locus YAL030W, strain snc1, stronger effect = lower value",1
same,normalized growth,"locus YBL061C, strain skt5, stronger effect = lower value",1
same,normalized growth,"locus YBR009C, strain hhf1, stronger effect = lower value",1
same,normalized growth,"locus YBR021W, strain FUR4, stronger effect = lower value",1.01
same,normalized growth,"locus YBR023C, strain chs3, stronger effect = lower value",0.984
same,normalized growth,"locus YBR171W, strain sec66, stronger effect = lower value",0.993
same,normalized growth,"locus YBR229C, strain ROT2, stronger effect = lower value",1.01
same,normalized growth,"locus YBR231C, strain swc5, stronger effect = lower value",0.981
same,normalized growth,"locus YBR279W, strain paf1, stronger effect = lower value",0.978
same,normalized growth,"locus YCL011C, strain gbp2, stronger effect = lower value",0.99
same,normalized growth,"locus YCL016C, strain dcc1, stronger effect = lower value",0.97
same,normalized growth,"locus YCL029C, strain bik1, stronger effect = lower value",1.03
same,normalized growth,"locus YCL061C, strain MRC1, stronger effect = lower value",0.985
same,normalized growth,"locus YCL069W, strain vba3, stronger effect = lower value",0.999
same,normalized growth,"locus YCR088W, strain abp1, stronger effect = lower value",0.985
same,normalized growth,"locus YDL005C, strain med2, stronger effect = lower value",0.991
same,normalized growth,"locus YDL035C, strain GPR1, stronger effect = lower value",1.03
same,normalized growth,"locus YDL040C, strain nat1, stronger effect = lower value",0.999
same,normalized growth,"locus YDL074C, strain BRE1, stronger effect = lower value",1.01
same,normalized growth,"locus YDL101C, strain DUN1, stronger effect = lower value",1
same,normalized growth,"locus YDL134C, strain PPH21, stronger effect = lower value",1.01
same,normalized growth,"locus YDL185W, strain tfp1, stronger effect = lower value",1.01
same,normalized growth,"locus YDL192W, strain arf1, stronger effect = lower value",1.02
same,normalized growth,"locus YDR001C, strain nth1, stronger effect = lower value",0.991
same,normalized growth,"locus YDR069C, strain doa4, stronger effect = lower value",1
same,normalized growth,"locus YDR101C, strain arx1, stronger effect = lower value",0.989
same,normalized growth,"locus YDR137W, strain rgp1, stronger effect = lower value",0.971
same,normalized growth,"locus YDR159W, strain sac3, stronger effect = lower value",1.01
same,normalized growth,"locus YDR162C, strain NBP2, stronger effect = lower value",1.02
same,normalized growth,"locus YDR195W, strain ref2",0.977
same,normalized growth,"locus YDR297W, strain sur2, stronger effect = lower value",0.99
same,normalized growth,"locus YDR318W, strain mcm21, stronger effect = lower value",1.05
same,normalized growth,"locus YDR334W, strain swr1, stronger effect = lower value",0.991
same,normalized growth,"locus YDR335W, strain msn5, stronger effect = lower value",0.995
same,normalized growth,"locus YDR388W, stronger effect = lower value",1.02
same,normalized growth,"locus YDR392W, strain spt3, stronger effect = lower value",0.91
same,normalized growth,"locus YDR502C, strain sam2, stronger effect = lower value",1.03
same,normalized growth,"locus YEL003W, strain gim4, stronger effect = lower value",1
same,normalized growth,"locus YEL037C, strain rad23, stronger effect = lower value",0.995
same,normalized growth,"locus YEL061C, strain CIN8 (second series), stronger effect = lower value",0.99
same,normalized growth,"locus YEL061C, strain CIN8, stronger effect = lower value",1.01
same,normalized growth,"locus YER015W, strain faa2, stronger effect = lower value",1.01
same,normalized growth,"locus YER016W, strain bim1, stronger effect = lower value",1
same,normalized growth,"locus YER110C, stronger effect = lower value",1.02
same,normalized growth,"locus YER111C, strain swi4, stronger effect = lower value",0.979
same,normalized growth,"locus YER155C, strain BEM2 (second series), stronger effect = lower value",0.998
same,normalized growth,"locus YER155C, strain BEM2, stronger effect = lower value",1.01
same,normalized growth,"locus YER167W, strain BCK2, stronger effect = lower value",1.02
same,normalized growth,"locus YFR010W, strain ubp6, stronger effect = lower value",1
same,normalized growth,"locus YGL078C, strain dbp3, stronger effect = lower value",1.02
same,normalized growth,"locus YGL086W, strain mad1, stronger effect = lower value",1.01
same,normalized growth,"locus YGL167C, strain pmr1, stronger effect = lower value",1
same,normalized growth,"locus YGL173C, strain kem1, stronger effect = lower value",1
same,normalized growth,"locus YGL227W, strain vid30, stronger effect = lower value",0.986
same,normalized growth,"locus YGL240W, strain doc1, stronger effect = lower value",0.988
same,normalized growth,"locus YGL248W, strain PDE1, stronger effect = lower value",0.999
same,normalized growth,"locus YGL253W, strain hxk2, stronger effect = lower value",1.01
same,normalized growth,"locus YGR078C, strain PAC10, stronger effect = lower value",1.03
same,normalized growth,"locus YGR135W, strain pre9, stronger effect = lower value",1.04
same,normalized growth,"locus YGR252W, strain gcn5, stronger effect = lower value",1.3 [resistant] (active)
same,normalized growth,"locus YHR013C, strain ard1, stronger effect = lower value",0.971
same,normalized growth,"locus YHR027C, strain rpn1, stronger effect = lower value",0.998
same,normalized growth,"locus YHR030C, strain SLT2, stronger effect = lower value",1.01 and 0.95
same,normalized growth,"locus YHR079C, strain IRE1 (second series), stronger effect = lower value",1.02
same,normalized growth,"locus YHR079C, strain IRE1, stronger effect = lower value",0.956
same,normalized growth,"locus YHR094C, strain hxt1, stronger effect = lower value",1.02
same,normalized growth,"locus YHR129C, strain ARP1, stronger effect = lower value",1.01
same,normalized growth,"locus YHR142W, strain chs7, stronger effect = lower value",0.991
same,normalized growth,"locus YHR200W, strain rpn10, stronger effect = lower value",1.02
same,normalized growth,"locus YIL066C, strain RNR3, stronger effect = lower value",1.02
same,normalized growth,"locus YIL073C, strain SPO22, stronger effect = lower value",1.06
same,normalized growth,"locus YIL125W, strain kgd1, stronger effect = lower value",1.01
same,normalized growth,"locus YIR030C, strain dcg1, stronger effect = lower value",1.01
same,normalized growth,"locus YJL092W, strain hpr5, stronger effect = lower value",0.999
same,normalized growth,"locus YJL095W, strain BCK1 (second series), stronger effect = lower value",0.992
same,normalized growth,"locus YJL095W, strain BCK1, stronger effect = lower value",1.01 and 0.925
same,normalized growth,"locus YJL115W, strain asf1, stronger effect = lower value",0.991
same,normalized growth,"locus YJL129C, strain trk1, stronger effect = lower value",0.991
same,normalized growth,"locus YJL134W, strain LCB3, stronger effect = lower value",1.02
same,normalized growth,"locus YJL154C, strain vps35, stronger effect = lower value",0.998
same,normalized growth,"locus YJL164C, strain tpk1, stronger effect = lower value",0.988
same,normalized growth,"locus YJL166W, strain qcr8, stronger effect = lower value",0.984
same,normalized growth,"locus YJL168C, strain set2, stronger effect = lower value",1
same,normalized growth,"locus YJL187C, strain SWE1 (second series), stronger effect = lower value",1.01
same,normalized growth,"locus YJL187C, strain SWE1, stronger effect = lower value",1
